The text below walks through data of the antibiotic and cytotoxicity screens of Wong et al. (2023).

SMILES strings stand for the structures. Out of some 39,000 compounds screened, about 1,500 (3.8%) were called active. What follows is part of a selection rich in actives, with near analogues and random picks from the rest.

In this test the test system is HSkMC (human skeletal muscle cells). Kind of test: cytotoxicity call (relative viability < 0.9). Conditions: 10 µM.
Regarding `c1ccc(Cn2c(-c3ccc(OC[C@H](C4CCNCC4)n4c(-c5ccccc5)nc5ccccc54)cc3)nc3ccccc32)cc1`, the cytotoxicity call is “active”. The same measure for `C[C@@H]1CN([C@H](C)CO)C(=O)c2cc(NS(=O)(=O)c3ccc(F)cc3)ccc2O[C@@H]1CN(C)S(=O)(=O)c1cn(C)cn1`: “inactive”; for `COCC#Cc1cnc2c(c1)C(=O)N([C@@H](C)CO)C[C@@H](C)[C@H](CN(C)C(C)=O)O2`: “inactive”; for `C[C@H]1CN([C@@H](C)CO)C(=O)Cc2cc(NC(=O)C3CCCCC3)ccc2O[C@@H]1CN(C)Cc1ccc(Oc2ccccc2)cc1`: “inactive”. Under `C[C@@H]1CN([C@@H](C)CO)C(=O)Cc2cc(NC(=O)Nc3ccc(C(F)(F)F)cc3)ccc2O[C@H]1CN(C)CC1CCCCC1` stands “active”. As for `Cc1ccc(S(=O)(=O)Nc2ccc3c(c2)CC(=O)N([C@@H](C)CO)C[C@H](C)[C@H](CN(C)CC2CC2)O3)cc1`, the cytotoxicity call was “inactive”. Under `CC1(C)CC[C@]2(C(=O)O[C@@H]3O[C@H](CO)[C@@H](O)[C@H](O)[C@H]3O)CC[C@]3(C)C(=CC[C@H]4[C@@]5(C)CC[C@@H](O[C@@H]6O[C@H](C(=O)O)[C@@H](O[C@@H]7OC[C@@H](O)[C@H](O)[C@H]7O)[C@H](O[C@@H]7OC[C@](O)(CO)[C@H]7O)[C@H]6O)C(C)(C)[C@@H]5CC[C@]43C)[C@@H]2C1` stands “inactive”. The same measure for `O=C(C[C@@H]1CC[C@@H]2[C@H](COC[C@@H](O)CN2S(=O)(=O)c2ccccc2)O1)N[C@@H]1CCN(Cc2ccccc2)C1`: “inactive”; for `C[C@@H]1CCCCO[C@@H](CN(C)Cc2ccc(C(F)(F)F)cc2)[C@H](C)CN([C@@H](C)CO)C(=O)c2cc(NC(=O)NC3CCCCC3)ccc2O1`: “inactive”. Under `CN1CCN(C)C2(CCN(C(=O)c3ccn[nH]3)CC2)C1=O` stands “inactive”. On to `C[C@@H]1CN([C@@H](C)CO)C(=O)Cc2cc(NC(=O)NC3CCCCC3)ccc2O[C@@H]1CN(C)Cc1ccc(Cl)c(Cl)c1`, for which the cytotoxicity call is “inactive”. Under `Cc1noc(C)c1NC(=O)Nc1ccc2c(c1)C(=O)N([C@@H](C)CO)C[C@H](C)[C@@H](CN(C)C(=O)Nc1ccc3c(c1)OCO3)OCCCC[C@H](C)O2` stands “inactive”.

Take `Cc1cc(C)nc(NS(=O)(=O)c2ccc(NC(=O)c3cccn(OCc4ccc(F)cc4)c3=O)cc2)n1`: the cytotoxicity call was “inactive”. In the case of `Clc1ccccc1C(c1ccccc1)(c1ccccc1)n1ccnc1`, the cytotoxicity call was “active”. The same measure for `C[C@@H]1CCCCO[C@@H](CN(C)Cc2ccccc2)[C@@H](C)CN([C@@H](C)CO)C(=O)c2cc(NC(=O)CCC(F)(F)F)ccc2O1`: “inactive”; for `C[C@@H]1CCCCO[C@@H](CN(C)C(=O)NC2CCCCC2)[C@@H](C)CN([C@H](C)CO)C(=O)c2cc(NC(=O)CCCCCC(=O)Nc3ccccc3N)ccc2O1`: “inactive”; for `COc1ccc(NC(=O)Nc2ccc3c(c2)CC(=O)N([C@@H](C)CO)C[C@@H](C)[C@H](CN(C)CC2CCCCC2)O3)cc1`: “inactive”. The same measure for `C[C@@H]1CN([C@H](C)CO)C(=O)c2cc(NS(=O)(=O)c3ccc(Cl)cc3)ccc2O[C@@H](C)CCCCO[C@H]1CN(C)Cc1ccc(Cl)c(Cl)c1`: “active”. The same measure for `Cc1noc(C)c1NC(=O)N(C)C[C@@H]1Oc2ccc(NS(C)(=O)=O)cc2CC(=O)N([C@H](C)CO)C[C@H]1C`: “inactive”; for `C[C@H]1CN([C@@H](C)CO)C(=O)c2cc(NC(=O)Nc3ccc(C(F)(F)F)cc3)ccc2O[C@H]1CN(C)Cc1ccccc1`: “active”; for `CCC(=O)Nc1ccc2c(c1)OC[C@@H](C)N(C(=O)CN1CCOCC1)C[C@@H](C)[C@@H](OC)CN(C)C2=O`: “inactive”. With `C[C@@H]1CCCCO[C@@H](CN(C)C(=O)Nc2cccc3ccccc23)[C@@H](C)CN([C@H](C)CO)C(=O)c2cc(NC(=O)Nc3cccc4ccccc34)ccc2O1`, the cytotoxicity call was “inactive”. The same measure for `COc1cccc(C(=O)Nc2ccc3c(c2)C(=O)N(C)[C@@H]2CC[C@H](CC(=O)NCCCN4CCOCC4)O[C@H]2CO3)c1`: “inactive”; for `C[C@@H]1CN([C@@H](C)CO)C(=O)c2cc(NC(=O)Nc3ccc(C(F)(F)F)cc3)ccc2O[C@@H]1CN(C)Cc1ccccc1`: “active”; for `O=C(C[C@@H]1CC[C@@H]2[C@H](COC[C@@H](O)CN2S(=O)(=O)c2ccccc2)O1)NCc1ccc2c(c1)OCO2`: “inactive”. The same measure for `C[C@H](CO)N1C[C@H](C)[C@@H](CN(C)C(=O)C2CCCCC2)OCCCC[C@H](C)Oc2ccc(NS(=O)(=O)c3cccs3)cc2C1=O`: “inactive”. Regarding `COc1ccc(NC(=O)Nc2ccc3c(c2)CC(=O)N([C@@H](C)CO)C[C@@H](C)[C@@H](CN(C)Cc2ccc(Cl)c(Cl)c2)O3)cc1`, the cytotoxicity call was “inactive”. Consider `C[C@@H]1CN([C@@H](C)CO)C(=O)Cc2cc(NC(=O)CCCCCC(=O)Nc3ccccc3N)ccc2O[C@@H]1CN(C)CC1CCCCC1`, for which the cytotoxicity call is “inactive”. The same measure for `C[C@@H]1CN([C@@H](C)CO)C(=O)c2cc(NC(=O)Nc3cccc4ccccc34)ccc2O[C@@H](C)CCCCO[C@H]1CN(C)C`: “inactive”; for `C[C@@H]1CN([C@@H](C)CO)C(=O)c2cccc(NC(=O)c3ccc(-c4nccs4)cc3)c2O[C@H]1CN(C)Cc1ccc(Oc2ccccc2)cc1`: “inactive”; for `COc1ccc(NC(=O)Nc2cccc3c2O[C@@H](CN(C)Cc2ccc(C(F)(F)F)cc2)[C@H](C)CN([C@H](C)CO)C3=O)cc1`: “inactive”.

As to `C[C@@H]1CN([C@H](C)CO)C(=O)c2cccc(NC(=O)Nc3ccc(C(F)(F)F)cc3)c2O[C@H]1CN(C)C(=O)NC1CCCCC1`, the cytotoxicity call is “inactive”.

Turning to `C[C@@H]1CN([C@H](C)CO)C(=O)c2c(c3ccccc3n2C)-c2ccccc2CO[C@H]1CN(C)C(=O)Nc1cccc(C(F)(F)F)c1`, the cytotoxicity call was “inactive”. The same measure for `Cc1ccc(S(=O)(=O)N2C[C@@H](O)COC[C@H]3O[C@@H](CC(=O)N[C@@H]4CCN(Cc5ccccc5)C4)CC[C@@H]32)cc1`: “inactive”; for `COc1cccc(C#Cc2ccc3c(c2)O[C@H](CN(C)S(=O)(=O)c2ccccc2F)[C@@H](C)CN([C@@H](C)CO)S3(=O)=O)c1`: “inactive”; for `CCCCc1oc2ccccc2c1C(=O)c1cc(I)c(OCCN(CC)CC)c(I)c1`: “active”.

`C[C@H]1CN([C@@H](C)CO)C(=O)c2cccc(NC(=O)Nc3ccc(C(F)(F)F)cc3)c2O[C@H]1CN(C)S(=O)(=O)c1ccc(Cl)cc1`: the cytotoxicity call was “active”. Under `Cc1cccnc1[C@@H](NC(=O)C1CCN(CCOc2ccc(Cl)cc2Cl)CC1)c1ccc(Cl)cc1` stands “inactive”; under `COC(=O)[C@@H]1CCCC1=O`, “inactive”; under `C[C@H]1CN([C@@H](C)CO)C(=O)Cc2cc(NC(=O)Cn3cnnn3)ccc2O[C@@H]1CN(C)S(=O)(=O)c1ccc(Cl)cc1`, “inactive”. Under `C[C@@H]1CN([C@H](C)CO)C(=O)c2cccc(NC(=O)Nc3cccc4ccccc34)c2O[C@@H]1CN(C)C(=O)Nc1ccc(F)cc1` stands “active”.
